This passage reports inhibition results from PubChem BioAssay AID1671202 (University of Kansas High Throughput Screening Laboratory, 2021).

A word on the inhibition: it is the drop in the measured response relative to a control, in per cent.

Where “and” joins values, the source holds several entries; their conditions need not be identical. Equal values may be shown once. About 6,900 (3.6%) of roughly 190,000 compounds were called active. Rule as the data show it: active = inhibition above about 50%; inactive = the rest. The sample as a whole holds a higher share of actives than the screen did.

Huntingtin (Homo sapiens), sequence (P42858 whole entry, looked up, stated change not applied): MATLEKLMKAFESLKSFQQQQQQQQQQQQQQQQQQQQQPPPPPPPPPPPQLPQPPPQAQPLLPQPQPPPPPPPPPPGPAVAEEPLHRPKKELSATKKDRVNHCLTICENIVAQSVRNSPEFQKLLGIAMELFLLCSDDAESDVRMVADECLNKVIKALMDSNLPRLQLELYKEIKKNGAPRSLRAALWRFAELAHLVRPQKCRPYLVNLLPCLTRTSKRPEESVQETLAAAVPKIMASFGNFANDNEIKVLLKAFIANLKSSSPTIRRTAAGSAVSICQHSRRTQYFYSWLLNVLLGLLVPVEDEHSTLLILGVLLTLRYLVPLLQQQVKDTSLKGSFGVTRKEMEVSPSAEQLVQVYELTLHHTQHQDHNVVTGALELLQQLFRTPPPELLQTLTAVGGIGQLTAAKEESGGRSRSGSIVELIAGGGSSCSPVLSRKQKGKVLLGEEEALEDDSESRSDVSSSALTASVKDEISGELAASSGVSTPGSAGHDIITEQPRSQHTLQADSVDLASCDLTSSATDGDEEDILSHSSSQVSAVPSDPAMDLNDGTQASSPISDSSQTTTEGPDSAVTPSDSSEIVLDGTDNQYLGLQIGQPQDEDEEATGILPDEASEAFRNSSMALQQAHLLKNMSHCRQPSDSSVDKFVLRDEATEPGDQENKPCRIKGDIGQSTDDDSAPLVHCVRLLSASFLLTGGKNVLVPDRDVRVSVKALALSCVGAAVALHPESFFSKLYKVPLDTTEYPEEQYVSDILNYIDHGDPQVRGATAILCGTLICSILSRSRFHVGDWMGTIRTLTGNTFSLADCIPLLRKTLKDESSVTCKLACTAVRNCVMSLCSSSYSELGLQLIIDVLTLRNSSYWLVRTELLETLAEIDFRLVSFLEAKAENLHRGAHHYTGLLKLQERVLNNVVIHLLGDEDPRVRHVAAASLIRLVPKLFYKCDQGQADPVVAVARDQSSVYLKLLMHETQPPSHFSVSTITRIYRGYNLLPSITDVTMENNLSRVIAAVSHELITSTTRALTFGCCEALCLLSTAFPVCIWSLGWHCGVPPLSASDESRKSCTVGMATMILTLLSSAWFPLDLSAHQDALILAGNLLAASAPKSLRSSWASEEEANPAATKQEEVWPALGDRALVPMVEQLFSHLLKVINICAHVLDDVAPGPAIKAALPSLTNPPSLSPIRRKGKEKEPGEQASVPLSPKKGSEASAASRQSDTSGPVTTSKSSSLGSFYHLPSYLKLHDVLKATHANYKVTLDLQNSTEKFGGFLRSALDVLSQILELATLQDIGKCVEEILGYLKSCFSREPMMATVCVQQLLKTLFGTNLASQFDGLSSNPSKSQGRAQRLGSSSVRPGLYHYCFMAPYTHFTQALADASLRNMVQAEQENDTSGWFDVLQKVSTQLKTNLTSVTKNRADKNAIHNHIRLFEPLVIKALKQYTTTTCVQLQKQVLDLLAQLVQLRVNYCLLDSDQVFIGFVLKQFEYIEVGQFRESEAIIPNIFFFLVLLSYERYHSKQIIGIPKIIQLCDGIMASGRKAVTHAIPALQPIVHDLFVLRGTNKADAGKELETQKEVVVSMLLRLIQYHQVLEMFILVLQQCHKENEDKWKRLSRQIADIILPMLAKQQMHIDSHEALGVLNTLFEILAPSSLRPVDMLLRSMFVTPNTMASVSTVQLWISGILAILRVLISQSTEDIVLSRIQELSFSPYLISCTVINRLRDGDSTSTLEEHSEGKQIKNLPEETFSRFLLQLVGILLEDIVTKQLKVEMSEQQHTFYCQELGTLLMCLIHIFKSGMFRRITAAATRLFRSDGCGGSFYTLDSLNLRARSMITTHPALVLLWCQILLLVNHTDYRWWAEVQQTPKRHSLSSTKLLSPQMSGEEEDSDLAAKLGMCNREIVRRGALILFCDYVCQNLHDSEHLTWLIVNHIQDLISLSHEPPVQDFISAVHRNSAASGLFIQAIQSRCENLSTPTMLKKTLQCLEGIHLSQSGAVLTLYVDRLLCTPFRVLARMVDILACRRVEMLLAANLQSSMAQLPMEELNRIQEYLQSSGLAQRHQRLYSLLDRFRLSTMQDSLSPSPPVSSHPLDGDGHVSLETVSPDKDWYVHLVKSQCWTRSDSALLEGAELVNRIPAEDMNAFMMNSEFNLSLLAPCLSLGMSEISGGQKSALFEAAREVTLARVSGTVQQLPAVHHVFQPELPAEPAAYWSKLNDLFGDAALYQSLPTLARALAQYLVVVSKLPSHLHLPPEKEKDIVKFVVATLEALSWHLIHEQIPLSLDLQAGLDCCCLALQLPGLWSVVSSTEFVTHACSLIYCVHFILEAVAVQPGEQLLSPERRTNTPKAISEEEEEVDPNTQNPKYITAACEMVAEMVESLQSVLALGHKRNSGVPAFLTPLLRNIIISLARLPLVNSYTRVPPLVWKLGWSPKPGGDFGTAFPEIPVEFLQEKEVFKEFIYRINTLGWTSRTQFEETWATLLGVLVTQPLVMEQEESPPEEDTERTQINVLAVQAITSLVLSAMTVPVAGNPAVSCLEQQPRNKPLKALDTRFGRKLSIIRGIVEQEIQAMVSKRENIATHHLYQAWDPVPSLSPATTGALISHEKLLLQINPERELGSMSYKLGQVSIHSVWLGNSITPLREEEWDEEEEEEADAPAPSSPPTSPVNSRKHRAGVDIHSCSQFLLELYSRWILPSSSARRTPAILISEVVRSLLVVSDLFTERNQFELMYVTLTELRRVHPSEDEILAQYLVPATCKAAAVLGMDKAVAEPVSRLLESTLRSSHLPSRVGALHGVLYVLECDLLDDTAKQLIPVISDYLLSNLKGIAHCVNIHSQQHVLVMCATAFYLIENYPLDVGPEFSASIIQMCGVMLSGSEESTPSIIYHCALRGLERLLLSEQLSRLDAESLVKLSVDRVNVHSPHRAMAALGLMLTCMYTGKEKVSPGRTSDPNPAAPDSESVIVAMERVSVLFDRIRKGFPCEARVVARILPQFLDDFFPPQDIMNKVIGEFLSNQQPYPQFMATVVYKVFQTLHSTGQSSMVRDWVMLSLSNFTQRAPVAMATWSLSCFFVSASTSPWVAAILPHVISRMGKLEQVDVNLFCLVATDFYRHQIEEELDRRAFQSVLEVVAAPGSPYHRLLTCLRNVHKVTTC

This experiment concerns the target Huntingtin (Homo sapiens) (UniProt P42858). Nature of the experiment: mutant huntingtin-calmodulin interaction inhibitors – biochemical, AlphaScreen, primary screen (AID 1671202).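 Also: 0% = both proteins with DMSO and 100% = one protein alone.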 As to conditions: AlphaScreen His-mHTT/GST-CaM binding, luminescence; at 15 µM, stronger effect = higher value. In general terms: Alpha assays give light when donor and acceptor beads are brought close together.
With `CC1=C(C(=O)Nc2ccc(Br)cn2)C(c2cccnc2)C2=C(CCCC2=O)N1` (stereo unspecified), the inhibition was 1% (inactive).

As to `CC(=O)Nc1cc2nn(-c3ccc(Cl)cc3)nc2cc1C`, the inhibition was 0.6% (inactive) and -5% (inactive).

Turning to `COc1cccc(CC(=O)N2CCCC2c2cccc(F)c2)c1` (stereo unspecified), the inhibition was 15% (inactive).

As for `COc1nccnc1N1CCC(N(C)C(=O)c2ccoc2)C1` (stereo unspecified), the inhibition is 1.67% (inactive).

Consider `CC(=O)N1CCc2[nH]c3ccc(C(=O)NC4CCCCC4)cc3c2C1`, for which the inhibition is 9.6% (inactive).

Turning to `N#CC1=C(N)C(C#N)(C#N)C(c2ccc(C3C4CCCC=C4C(C#N)=C(N)C3(C#N)C#N)cc2)C2CCCC=C12` (stereo unspecified), the inhibition was 81.2% (active).

As for `O=C(CC1CCCCC1)N1CCC(COc2ccc(C(=O)N3CCCCC3)cc2)CC1`, the inhibition was -1.76% (inactive).

For `CC(C)C(=O)N(C)CC(=O)N1N=C(c2ccccc2Cl)CC1c1ccc(F)cc1` (stereo unspecified), the inhibition is 57% (active).

Take `O=C(NCc1ccc2c(c1)OCO2)C1CCc2sc(C(=O)N3CCOCC3)cc2C1` (stereo unspecified): the inhibition was -0.39% (inactive).

As for `CCNC(=O)C1Cc2ccc(OC)cc2N2CCN(c3ccccc3OC)CC12` (stereo unspecified), the inhibition was 47% (inactive).

Consider `CCc1ccc(S(=O)(=O)N=C2C=C(Br)C(=O)c3ccccc32)cc1`, for which the inhibition was 38% (inactive).

Take `COc1cc([N+](=O)[O-])ccc1N=Cc1c(C)[nH]n(-c2ccc(C)c(C)c2)c1=O`: the inhibition was 11% (inactive).

Take `Cc1cccc(NC(=O)N2CCc3c(c(-c4nc(C5CC5)no4)nn3C)C2)c1`: the inhibition is 34.8% (inactive).

As to `CCNC(=O)c1csc(-c2cccc(OC)c2)n1`, the inhibition was -7.8% (inactive).

As for `CC1CN(C(=O)COc2cccc3c2OC(C)(C)C3)CC(C)O1` (stereo unspecified), the inhibition was 1.8% (inactive).

Turning to `CCOc1ccccc1NC(=O)Nc1ccc2c(c1)CN(C(=O)c1ccco1)CC2`, the inhibition is 28.9% (inactive).

In the case of `CCNc1cc(Nc2ccccc2)c2c3c(onc13)-c1ccccc1C2=O`, the inhibition was 100% (active).

Consider `O=C(Nc1ccc(N2CCN(C3CCCC3)C2=O)nc1)c1cc(F)cc(F)c1`, for which the inhibition is -7.5% (inactive).

Turning to `CC1=NN(c2ccc(Cl)cc2Cl)C(=O)/C1=C/c1ccc(Cl)cc1`, the inhibition was 27% (inactive).

On to `O=C(Nc1cccc(F)c1)N1CCC(N2CCN(Cc3ccc(F)cc3)C2=O)CC1`, for which the inhibition was 13% (inactive).

As to `CCC(=O)NCc1nc2c(n1CC)CN(S(=O)(=O)Cc1ccc(Cl)cc1)CC2`, the inhibition was 0.5% (inactive).

On to `Cc1cccc(CNC(=O)CN2C(=O)C3CCCN3C(=O)c3cccc(C)c32)c1` (stereo unspecified), for which the inhibition was -6.69% (inactive).

Take `CC(C)=CC(=O)CC(C)(O)c1ccccc1` (stereo unspecified): the inhibition is 1.5% (inactive).

On to `CCCc1cc2c(=O)c(-c3ccc4c(c3)OCO4)c(CC)oc2cc1OC(=O)CC`, for which the inhibition is -12.9% (inactive).

Consider `Cc1cc(C(=O)N2CC(C(=O)N3CCN(c4ccc(Cl)c(Cl)c4)CC3)C2)no1`, for which the inhibition is 66.7% (active).

`O=C(Cc1ccc(F)cc1)N1CCc2[nH]cnc2C1c1ccccn1` (stereo unspecified): the inhibition is 81.1% (active).

With `CC(=O)Nc1ccc(N/C=C(\C#N)c2nc(-c3ccccc3)cs2)cc1`, the inhibition is 4% (inactive).

As to `CCOc1c(Br)cc(/C=C2\NC(=O)N(Cc3ccccc3F)C2=O)cc1OC`, the inhibition was -4% (inactive).

In the case of `COc1ccc(C=C2Oc3cc(OC(C)=O)ccc3C2=O)c(OC)c1OC`, the inhibition was 16.2% (inactive).

With `CCN(CC)S(=O)(=O)c1ccc2oc(C(=O)NCC3CCCO3)c(C)c2c1` (stereo unspecified), the inhibition was 6% (inactive).

In the case of `COCCN=C1Nc2ccccc2NC12CCCN(S(=O)(=O)c1cccc(OC)c1)C2` (stereo unspecified), the inhibition was 11.2% (inactive).

On to `CCN=C1SC(C(=O)Nc2ccc(Cl)cc2)CC(=O)N1CC` (stereo unspecified), for which the inhibition was 7% (inactive).

Consider `CCOC(=O)C(C)Oc1ccc2c(c1)OC(=Cc1ccc(OC)cc1)C2=O` (stereo unspecified), for which the inhibition was -21.4% (inactive).

`O=c1[nH]c(C=C2C=Nc3ccc(Br)cc32)c(O)n1Cc1ccc(Br)cc1`: the inhibition was 93% (active).

Regarding `O=C(Nc1c(F)cccc1F)N1CCc2[nH]cnc2C1c1ccncc1` (stereo unspecified), the inhibition was -5.1% (inactive).

Regarding `Cc1ccc(Sc2nccnc2N2CCC(C(=O)N3CCN(C)CC3)CC2)cc1`, the inhibition was 10.6% (inactive).

As for `COc1ccc(N2CCN(CC(O)COC3CC4CCC3(C)C4(C)C)CC2)cc1` (stereo unspecified), the inhibition is 64.3% (active).

On to `O=C(c1cccs1)N1CC(c2nc(-c3ncccn3)no2)C1`, for which the inhibition is -5.2% (inactive).

With `O=C(Nc1nnc(SCc2ccc(C(F)(F)F)cc2)s1)c1cccs1`, the inhibition was -13.3% (inactive).

As for `CN1CCN(C(=O)c2cc3c(=O)n(C)ccc3n2C)CC1`, the inhibition was -9.9% (inactive).

Regarding `Cc1cc(O)c(CN2CCCCC2)c2c1C(=O)C(=Cc1ccncc1)O2`, the inhibition was 10% (inactive).

For the compound `COc1ccc(NC(=O)Nc2cccc3cccnc23)cc1`, the inhibition is 11.4% (inactive).

Consider `C=CCOC(=O)C1=C(C)NC2=C(C(=O)CC(C)(C)C2)C1c1ccc(OCC)c(OC)c1` (stereo unspecified), for which the inhibition is -6.9% (inactive).

As to `CC(C)C[C@@H](COCc1ccc(Cl)cc1)N1CCN(C(=O)c2ccc(Cl)cc2Cl)CCC1=O`, the inhibition is 86% (active).

With `CCN(CC)CCCNC(=O)c1c(O)c2cc(F)cc3c2n(c1=O)C(C)CC3` (stereo unspecified), the inhibition is 98% (active).

In the case of `Cc1cc(CNC(=O)CSc2ccncc2)no1`, the inhibition was -14.6% (inactive).

Take `O=C(Cc1ccc2c(c1)OCO2)N1CCC(Oc2nc3ccccc3s2)CC1`: the inhibition is 61.1% (active).

`COc1cccc2cc(-c3nc(-c4ccc5c(c4)OCO5)cs3)c(=O)oc12`: the inhibition is -9% (inactive).

As for `Cc1ccc(C(=O)N2CCc3sc(C(=O)NCc4ccco4)cc3C2)cc1`, the inhibition was 13.6% (inactive).

On to `O=S(=O)(NCCN1CCOCC1)c1ccc(I)cc1`, for which the inhibition is -0.7% (inactive).

As to `CCCNC(=O)C1CCN(Cc2cn(C)c3ccc(Cl)cc23)CC1`, the inhibition was -7.24% (inactive).

Regarding `O=S(=O)(Nc1ccc(Cl)cc1F)c1c[nH]c2ncccc12`, the inhibition is 71.8% (active).

For the compound `Cc1cccc2[nH]c(S(=O)(=O)Cc3ccc(F)cc3Cl)nc12`, the inhibition is -2% (inactive).

With `O=C1C[C@H]2C=CCc3cccc(c32)CN1Cc1ccccc1`, the inhibition is 100% (active).

`COc1ccc(N2C(=O)CC(Nc3ccc(OC(F)(F)F)cc3)C2=O)cc1` (stereo unspecified): the inhibition was -4% (inactive).

As to `O=C(Nc1cccc(C(F)(F)F)c1)C(=O)c1c(O)[nH]c2ccccc12`, the inhibition is 10% (inactive).

On to `CC(=O)c1sc(NC(=O)c2ccccc2[N+](=O)[O-])nc1C`, for which the inhibition is -19.4% (inactive).

In the case of `Cc1ccc(N2CC(C(=O)N(C)C(C)C)CC2=O)cc1` (stereo unspecified), the inhibition was -4.2% (inactive).

`CCOC(=O)N1CCN(C(=O)C2CC(c3ccc(F)cc3)=NO2)CC1` (stereo unspecified): the inhibition was 100% (active).

Consider `COc1ccc(OC)c2[nH]c(=O)c(CCNC(=O)c3ccc(C)c(C)c3)cc12`, for which the inhibition is 28% (inactive).

As to `Cc1ccccc1-c1noc(C2CCCN2C(=O)NCc2ccc(F)cc2)n1` (stereo unspecified), the inhibition was 68.5% (active).

For `COC(=O)c1ccc(Oc2coc3c4c(ccc3c2=O)OCN(c2ccc(OC)cc2OC)C4)cc1`, the inhibition is 54.7% (active).

As for `COc1ccc(S(=O)(=O)NCCc2ccccc2)c(C)c1C`, the inhibition is -7.6% (inactive).

For the compound `Cc1ccc(NC(=O)N2CCCC(CC(=O)N3CCN(c4ccccc4F)CC3)C2)cc1` (stereo unspecified), the inhibition was 8.68% (inactive).

In the case of `COc1cccc(C(=O)NCC2Cc3cc(OC)ccc3O2)c1` (stereo unspecified), the inhibition is -0.8% (inactive).

As for `Cc1ccc(CNC(=O)C2CC(=O)N(C3CCCCC3)C2)cc1` (stereo unspecified), the inhibition was 2.18% (inactive).

On to `O=C(NCc1ccccn1)C1CN(C(=O)c2ccncc2)CC12CCCCC2` (stereo unspecified), for which the inhibition is -2.9% (inactive).

As for `Cc1cc(C(=O)N2CCC(CCOc3ccc(F)cc3)CC2)no1`, the inhibition is -3.47% (inactive).

Turning to `COc1ccc([N+](=O)[O-])cc1NC(=O)CC(C)C`, the inhibition is -0.3% (inactive).

Turning to `CN(C)c1ccc(CN2CCc3nc(N4CCOCC4)ncc3C2)cc1`, the inhibition is 96.6% (active).

Turning to `Cc1ccc(F)cc1NC(=O)CSc1nnc(-c2ccco2)c(-c2ccco2)n1`, the inhibition was 86% (active).

As to `CC(=O)Nc1ccc(S(=O)(=O)N2CCN(C3CCCCCCC3)CC2)cc1`, the inhibition was 2% (inactive).

As to `O=C(c1ccc([N+](=O)[O-])cc1)N1CCN(c2cccc(Cl)c2)CC1`, the inhibition was 13.1% (inactive).

In the case of `CCS(=O)(=O)NCc1nnnn1-c1ccc(F)c(F)c1`, the inhibition is -8.6% (inactive).

`O=C(CCS(=O)(=O)Cc1ccccc1F)NCCCN1CCCCC1`: the inhibition was 1% (inactive).

For the compound `NS(=O)(=O)c1ccc(C(=O)NCCOc2ccc(-c3ccccn3)nn2)cc1`, the inhibition was 100% (active).

With `O=S1(=O)c2cccc3cccc(c23)N1Cc1cccc(F)c1`, the inhibition is -24.4% (inactive).

For `CCc1ccc(/C=C2\C(=O)Nc3ccc(F)cc32)cc1`, the inhibition was 66% (active).

`Cc1cccc(-c2nc(CN3CCN(C(=O)C4CC4)CC3)no2)c1`: the inhibition is 4.1% (inactive).

With `CCOc1ccccc1Oc1c(C)oc2c(CN(CC)CC)c(O)ccc2c1=O`, the inhibition is 3.7% (inactive).

Consider `CC(C)(C)[C@H]1CCSC2=NCCC[C@]2(c2ccccc2)C1`, for which the inhibition was 7% (inactive).

For the compound `COc1ccc(CN2CCc3nc(N4CCCC4)ncc3C2)cc1OC`, the inhibition is 42.3% (inactive).

For the compound `O=C(c1ccccc1F)N1CCCC(c2ccnc(-c3cccc(F)c3)n2)C1` (stereo unspecified), the inhibition was 1.2% (inactive).

`CC1=NN2C(C1)c1ccccc1OC2c1ccc(Cl)cc1` (stereo unspecified): the inhibition is -1% (inactive).

In the case of `COc1ccc(C2C(C(=O)Nc3ccc(Cl)cc3)=C(C)Nc3nnnn32)cc1` (stereo unspecified), the inhibition was 23% (inactive).

Take `Fc1ccc(CSc2nnnn2-c2ccc3c(c2)OCO3)cc1`: the inhibition is -29% (inactive).

On to `CCOc1ccc(CNC(=O)C2CCCN(c3ccc(N4CCOCC4)nn3)C2)cc1` (stereo unspecified), for which the inhibition was -1.05% (inactive).

As for `Cc1cccc(-n2nnc(C(=O)NCCN3CCCC3)c2N)c1`, the inhibition is 2% (inactive).

Consider `Cc1cc(C)c(C(=O)Nc2nc3ccc(S(C)(=O)=O)cc3s2)c(C)c1`, for which the inhibition was -1.4% (inactive).

In the case of `O=C(CSc1ncnc2c1[nH]c1ccccc12)N1CCc2ccccc2C1`, the inhibition was 0% (inactive).

Take `CCCn1cc2c3c(cccc31)CN(C(=O)Nc1cc(OC)c(OC)c(OC)c1)CC2`: the inhibition was 2.35% (inactive).
